PRC2 inh: EZH2 (human) methyltransferase inhibition; Q15910; inhibition, % at 12.5 µM; PRC2 H3K27 methylation, DELFIA TRF, 1 h; 57,000 tested, 0.35% active;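 active = mean inhibition of replicates at least 50% and every single replicate also reaching 50%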;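 note: dimethyl H3K27 on biotinylated H3 21-44 peptide detected by antibody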
Target sequence (Q15910 whole entry, looked up): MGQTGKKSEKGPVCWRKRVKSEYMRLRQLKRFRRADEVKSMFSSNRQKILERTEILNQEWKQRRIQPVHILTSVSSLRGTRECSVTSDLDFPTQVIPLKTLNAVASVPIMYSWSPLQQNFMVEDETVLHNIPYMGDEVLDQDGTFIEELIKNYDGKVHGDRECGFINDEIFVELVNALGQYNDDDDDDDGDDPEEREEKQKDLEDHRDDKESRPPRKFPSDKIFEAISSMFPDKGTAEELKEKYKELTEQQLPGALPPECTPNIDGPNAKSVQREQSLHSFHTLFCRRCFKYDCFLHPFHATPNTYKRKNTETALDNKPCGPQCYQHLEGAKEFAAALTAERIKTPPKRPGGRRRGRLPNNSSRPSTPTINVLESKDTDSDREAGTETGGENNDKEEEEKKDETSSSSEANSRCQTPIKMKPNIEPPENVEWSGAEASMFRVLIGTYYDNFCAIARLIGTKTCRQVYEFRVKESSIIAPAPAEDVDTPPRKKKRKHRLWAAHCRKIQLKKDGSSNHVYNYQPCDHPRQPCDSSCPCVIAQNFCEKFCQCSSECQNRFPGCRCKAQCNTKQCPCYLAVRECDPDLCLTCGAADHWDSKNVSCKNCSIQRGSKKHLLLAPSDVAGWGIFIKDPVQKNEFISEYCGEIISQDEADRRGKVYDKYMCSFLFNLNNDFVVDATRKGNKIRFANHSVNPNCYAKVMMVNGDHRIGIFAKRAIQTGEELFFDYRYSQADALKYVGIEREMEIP
Of the large screens only hits and unclear results are named; the others gave an inactive call. This is one part of a sample in which hits are shown more often than they occur.

CC(C)=CCC/C(C)=C/CC(O)/C(C)=C/Cc1cc(C(=O)O)ccc1O (centres undefined)	none
CC(=O)c1ccc(NC(=O)Cn2cnc3c(sc4nc5c(cc43)COC(C)(C)C5)c2=O)cc1	none
CCc1ccc(C(Nc2cc(C)ccn2)c2ccc3ccc(C)nc3c2O)cc1 (centres undefined)	none
Oc1ccc([C@H]2Oc3cc(O)cc(O)c3C[C@H]2O)cc1	none
N#Cc1ccc(/C=N/NC(=O)CCCCCC(=O)O)cc1	none
C=C1C(O)CC2C(C(=O)OC)=CO[C@@H](O[C@@H]3O[C@H](CO)[C@@H](O)[C@H](O)[C@H]3O)C12 (some centres undefined)	none
CS(=O)(=O)N(CC(=O)Nc1ccc(Cl)c(Cl)c1)c1cc(Cl)cc(Cl)c1	none
O=C(O)COc1ccc(Cl)cc1CO	none
COc1cc(Cc2nccc3cc(OC)c(OC)cc23)c(NC(=O)c2cc(F)c(F)cc2Cl)cc1OC	none
Cc1cc(C)nc(SCC(=O)c2ccc(Oc3ccccc3)cc2)n1	PRC2 inh 57
COc1cccc(C(=O)Nc2sc3c(c2C(=O)NCc2cccnc2)CCCC3)c1	none
Cc1ccc(S(=O)(=O)N(C(=O)C2CCCCC2)c2ccc3oc(=O)sc3c2)c(C)c1	PRC2 inh 53.6
CS(=O)(=O)N(CC(=O)Nc1ccc(F)c(F)c1)c1ccccc1Br	none
C[C@H]1[C@H](C)CC[C@]2(C(=O)O)CC[C@]3(C(=O)O)C(=CCC4[C@@]5(C)CC[C@H](O[C@@H]6O[C@@H](C)[C@H](O)[C@@H](O)[C@H]6O)C(C)(C)C5CC[C@]43C)[C@H]12 (some centres undefined)	none
Nc1nc(SCC(=O)c2ccc(Oc3ccccc3)cc2)n[nH]1	none
O=C(CSc1n[nH]c(-c2ccc(Cl)cc2Cl)n1)Nc1cccc(C(F)(F)F)c1	none
COc1ccc(NC(=O)CSc2n[nH]c(N)n2)cc1Cl	none
CC1CCN(C(=O)c2ccc3c(=O)nc4c(-c5ccccc5)n[nH]n4c3c2)CC1	none
CC(=O)c1cccc(NC(=O)CN(C2CCCCC2)S(=O)(=O)c2c(C)cc(C)cc2C)c1	none
Cc1c(CCC(=O)O)c(=O)oc2cc(OCC(=O)O)ccc12	none
COC(=O)c1ccccc1NC(=O)c1ccc(NC(=O)C(C)Oc2ccccc2)cc1 (centres undefined)	none
Cc1ccccc1-c1nnc(SCC(=O)Nc2cccc(Br)c2)n1C	none
CCN(CC)c1ccc(/C=N/NC(=O)c2ccc(C(=O)NO)cc2)c(O)c1	none
COc1cc(O)c(CC=C(C)C)cc1C(=O)/C=C/c1ccc(O)c(CC=C(C)C)c1	none
Cc1cc([N+](=O)[O-])nn1CC(=O)Nc1cccc(O)c1	none
O=C(NO)c1cccc(C(=O)N/N=C/c2ccc(F)cc2)c1	none
Cc1ccc(NC(=O)CSC2CC(=O)N(c3ccc(Cl)cc3)C2=O)cc1 (centres undefined)	none
O=C(NO)c1ccc(C(=O)N/N=C/c2ccc(O)c(O)c2O)cc1	PRC2 inh 89
O=C(NO)c1cccc(C(=O)N/N=C/c2cc(Br)ccc2O)c1	none
Cc1ccc(C(=O)COc2cccc(NC(=O)c3ccc(Br)cc3)c2)cc1C	none
CCCc1cc(=O)oc2cc(OCc3cc(C(=O)O)oc3C)ccc12	none
Nc1cc(N)nc(SCC(=O)Nc2ccc3ccccc3c2)n1	none
C=C[C@]1(C)C=C2CCC3C(C)(CCC[C@@]3(C)C(=O)O)C2CC1 (some centres undefined)	none
CS(=O)(=O)N(CC(=O)Nc1ccc(F)c(F)c1)c1ccc(Cl)c(C(F)(F)F)c1	none
Brc1ccc2noc(-c3ccccc3)c2c1	PRC2 inh 63
CCOc1cccc(NC(=O)C2CC(=O)N(/N=C(\C)c3ccc(Br)s3)C(=N)S2)c1 (centres undefined)	PRC2 inh 92
CN(C(=S)SCc1ccccc1)c1ccccc1	PRC2 inh 66.5
COc1cc([C@H]2OC[C@H]3[C@@H]2CO[C@@H]3c2ccc(O)c(OC)c2)ccc1O	PRC2 inh 79.7
CC(=O)Nc1ccc(NC(=O)CN(C)S(=O)(=O)c2ccc(Cl)cc2)cc1	none
CC1(C)[C@H]2CC=C(/C=N\NC(=O)CCCCCC(=O)Nc3ccccc3O)[C@@H]1C2	none
Cc1cccc(OCC(=O)Nc2cccc(-c3nc4cc(Cl)ccc4o3)c2C)c1	none
CC(C)CC(=O)c1c(O)cc(O)cc1OC1OC(COC(=O)c2cc(O)c(O)c(O)c2)C(O)C(O)C1O (centres undefined)	PRC2 inh 94
O=C(CCCCCC(=O)N/N=C/c1cc(O)ccc1O)NO	none
Cc1ccc2[nH]c(C)c(CCC(=O)O)c(=O)c2c1	none
O=[N+]([O-])c1cccc(S(=O)(=O)NCCOc2cccc3cccnc23)c1	none
COc1cc(C2c3c(cc(OC)c(O)c3OC)CC(CO)C2CO[C@@H]2O[C@H](CO)[C@@H](O)[C@H](O)[C@H]2O)cc(OC)c1O (some centres undefined)	none
COc1ccc(OCc2nc3ccccc3n2Cc2ccccc2F)cc1	PRC2 inh 58
O=C(CCCCCCC(=O)Nc1ccccc1O)N/N=C/c1ccc(N(c2ccccc2)c2ccccc2)cc1	none
C[C@H]1CN([C@@H](C)CO)S(=O)(=O)c2ccc(-c3ccccc3)cc2O[C@H]1CN(C)Cc1cccc(F)c1	none
COCCOC(=O)N1C(=O)[C@@]2(c3ccccc31)[C@H](c1ccccc1OCCO)N1[C@H](c3ccccc3)[C@H](c3ccccc3)OC(=O)[C@H]1[C@@H]2C(=O)N1CCc2cc(OC)c(OC)cc2C1	none
